From PubChem
The entries come from a sample that favours hits as a whole.
Pf Dd2 growth – inhibitors of Plasmodium falciparum Dd2 growth; AID 1347417; 4.3% of 120,000 active; P. falciparum Dd2 growth, SYBR Green, 72 h; Potency, µM (series often up to 28.9 µM), for inactives: at the top dose activity, negative = inhibition, actives largely listed as inhibitors; active = well fitted inhibition curve with a large enough effect;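 note: plate controls were DMSO vehicle for no effect and reference drug for full effect; nearly all actives have a fitted effect of over 65% in size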
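Readout: SYBR Green fluorescence, 485 nm excitation, 535 nm emission, after ~16 h lysis at 37C. Before that, Dd2-infected red cells (2.5% hematocrit) grew 72 h with compound, 29 uM top final concentration.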
The depositor's hits bear a star; i = inactive; [ ] = another dose, or the depositor's remark. Potency is the fitted concentration of half-maximal effect.

SMILES	Pf Dd2 growth
O=[N+]([O-])c1ccccc1CN1C[C@H](O)C[C@H]1c1nc(Cc2ccc(F)cc2Cl)no1	i
Cc1ccc(OC2(C(=O)O)CCN(Cc3ccc(CO)o3)CC2)cc1	1%
Cc1cc2nc3n(c(=O)c2n1CC(=O)Nc1cccc(C(F)(F)F)c1)CCCCC3	-23%
Cc1ccc(NC(=O)N2C[C@@H](Oc3ccccc3)C[C@H]2C(=O)N2CCOCC2)cc1C	-23%
CCc1ccc2c(c1)NC(c1ccc(C)cc1)=NC(c1cccs1)=N2	13µM*
COc1cccc(-c2ccccc2NC(=O)C2CCN(Cc3cc(F)ccc3F)CC2)c1	-15%
O=S1(=O)c2ccccc2N(Cc2ccccc2)c2ccccc21	i
Cc1nc(-c2ccccc2)n(CC(=O)Nc2ccc(F)c(Cl)c2)c(=O)c1CCO	8.9µM*
N[C@@H](CO)c1nc(C2CCOCC2)nn1-c1ccccc1F	3%
COc1ccc(OC2CN(C(=O)c3ccc(C(F)(F)F)cc3)C2)cc1	60%
COc1ccc(C(=O)N2CCC3(CC2)C(=NC2CCCCC2)NC(=O)N3c2cccnc2)cc1	8%
O=C(Cc1cccc(Cl)c1)N1CCC(n2cc(-c3nc(-c4ccccc4)no3)nn2)C1 (stereo not given)	138%
CCN(CC)Cc1ccc2c(c1)CN(C(=O)c1ccsc1)CCO2	-24%
O=C(c1ccc(F)cc1)n1nc(-c2ccccc2)nc1NCc1ccco1	32%
O=C1CCCCC(C(=O)NCc2cc(F)ccc2F)N1 (stereo not given)	29%
O=C(NC[C@H]1Cn2c(-c3ccc(F)cc3)cnc2CO1)c1ccc(Cl)cc1	i
CO[C@@]1(C)C[C@@H](O)C12CCN(C(=O)CN1CCc3ccccc3C1)CC2	-6%
O=C(N[C@@H]1CCOC[C@H]1OCC1CCC1)c1ccc(-n2cnnc2)cc1	-5%
Cc1ccc(NC(=O)N2CCc3c([nH]c4ccccc34)C2c2ccccc2F)c(Cl)c1 (stereo not given)	10µM*
CCOc1cc(C2c3c(oc4ccccc4c3=O)C(=O)N2c2ccccn2)ccc1O (stereo not given)	20%
COCC(=O)NC1CCC12CCN(C(=O)c1cc3ccccc3[nH]1)CC2 (stereo not given)	-22%
NC(=O)c1cc[nH]c1C1CCCN(C(=O)COc2ccc(Cl)cc2)C1 (stereo not given)	-18%
Cc1ccccc1C(=O)N1CCC2(CC1)N=C(c1ccc(Br)cc1)NO2	i
Cc1ccc(C(CC(=O)N2CCC(C)CC2)c2cn(C)c3ccccc23)cc1 (stereo not given)	-27%
COc1ccc(CN2CCC3(CC2)CC(c2cccc(C(F)(F)F)c2)=NO3)cc1	-23%
SMILES	Pf Dd2 growth
COc1cccc(CC2(CO)CCCN(C(=O)c3cn4ccsc4n3)C2)c1 (stereo not given)	-21%
COc1cc(C(=O)N2CCC(n3c(=O)[nH]c4ccccc43)CC2)nc2ccccc12	-12%
CC1=C[C@@H](CN2CCC[C@H]2CO)[C@H](C(C)C)C[C@H]1Cc1nnc(-c2ccc(N(C)C)cc2)o1	1.4µM*
Cn1ccc(NC(=O)[C@@H]2C[C@@H](c3ccc(F)cc3)N(Cc3ccccc3)C2)n1	13µM*
CN1C(=O)c2ccccc2Sc2ccc(NC(=O)COc3ccc(F)cc3)cc21	0%
Cc1ccc([S+](=O)([O-])N2CCC(c3nn(C)c(=O)[nH]3)CC2)cc1	-4%
O=C1CC(c2ccccc2)N(Cc2ccc3c(c2)CCO3)CCCCCCN1 (stereo not given)	13µM*
COc1ccc(C2=C(C(C)=O)Sc3nnc(-c4ccc(C)cc4)n3N2C(C)=O)cc1OC	2.5µM*
O=C(CC1CCCCC1)N1CCC2(CC1)NC(=O)N(c1ccc(F)cc1)N2	i
CCOc1cc(=O)n2c(c1C(=O)Nc1ccc(F)c(Cl)c1)CCCC2	12%
COc1cc(Cl)c(C)cc1NC(=O)c1cn(C2CCCC2)c(=O)c2c1c1ccccc1n2C	-10%
COCc1cc(=O)n(CC(=O)Nc2cccc(C)c2)c(N2CCOCC2)n1	i
COCCNC(=O)c1ccc2c(c1)N(Cc1cc(C)ccc1C)C(=O)c1ccccc1S2=O (stereo not given)	i
COc1nc(C)c(C(=O)N2CCn3nc(CO)cc3C2)s1	-13%
CCc1ccc(NC(=O)c2cc3c(=O)n(Cc4cccs4)ccc3nc2C)cc1	13µM*
CS(=O)(=O)c1ccc(CN2CC[C@@H](c3ccc4ccccc4c3)[C@H](O)C2)cc1	-18%
CNC(=O)c1ccc(CNc2cc(C3CC(O)C3)nc(N)n2)o1 (stereo not given)	-8%
CC(C)N[C@H]1C[C@@H](Cc2cc(COc3ccccc3)on2)C1(C)C	11µM*
O=C(c1ccccc1F)N1CCCC(c2nn[nH]n2)C1 (stereo not given)	-14%
O=C(CCC1CCN(S(=O)(=O)c2ccccc2)CC1)N1CCc2ccccc2C1	i
COc1ccc(-c2cc(N3CCN(C(=O)c4cccc(OC)c4OC)CC3)n[nH]2)cc1	-8%
